{
  "source": "PubChem BioAssay AID1946",
  "about": "(Johns Hopkins Ion Channel Center, 2009)",
  "note": "About 180 (7.5%) of roughly 2,400 compounds were called active. The full list was thinned out, with actives kept by preference. Values without a mark were called inactive.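 The calls were made as follows: active = readout below zero, meaning a drop past 3 SD under the dofetilide-free negative control mean; inactive = the rest.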",
  "data": [
    {"molecular_target": "Potassium voltage-gated channel subfamily KQT member 2 (Rattus norvegicus) (UniProt O88943)", "sequence (O88943 whole entry, looked up)": "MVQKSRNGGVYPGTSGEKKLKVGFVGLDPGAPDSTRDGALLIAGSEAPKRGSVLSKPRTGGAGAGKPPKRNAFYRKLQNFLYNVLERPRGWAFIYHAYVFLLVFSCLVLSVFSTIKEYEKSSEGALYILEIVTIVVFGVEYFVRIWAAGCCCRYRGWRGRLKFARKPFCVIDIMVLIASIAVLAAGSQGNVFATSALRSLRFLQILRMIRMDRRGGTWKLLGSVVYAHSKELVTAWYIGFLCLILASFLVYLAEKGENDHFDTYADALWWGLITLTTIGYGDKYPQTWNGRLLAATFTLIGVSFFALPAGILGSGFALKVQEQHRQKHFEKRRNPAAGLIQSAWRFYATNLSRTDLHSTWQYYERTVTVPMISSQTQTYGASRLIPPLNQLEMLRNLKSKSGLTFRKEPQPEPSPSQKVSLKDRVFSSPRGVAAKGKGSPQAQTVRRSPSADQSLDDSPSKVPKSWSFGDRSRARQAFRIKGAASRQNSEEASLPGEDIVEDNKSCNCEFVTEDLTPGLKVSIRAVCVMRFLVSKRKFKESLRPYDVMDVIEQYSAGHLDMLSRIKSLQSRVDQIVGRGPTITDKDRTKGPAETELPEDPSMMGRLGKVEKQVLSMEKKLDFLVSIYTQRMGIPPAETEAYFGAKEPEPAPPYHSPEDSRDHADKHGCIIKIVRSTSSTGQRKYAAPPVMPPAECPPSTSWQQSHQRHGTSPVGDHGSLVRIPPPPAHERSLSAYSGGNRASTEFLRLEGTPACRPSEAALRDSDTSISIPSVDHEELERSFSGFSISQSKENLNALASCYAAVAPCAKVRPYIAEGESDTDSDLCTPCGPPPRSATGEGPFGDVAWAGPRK", "assay": "rat KCNQ2 channel inhibition by compounds alone, confirmation, counter-screen for hERG block protector project, cell-based, CHO, FluxOR thallium flux (AID 1946)", "settings": "CHO-KCNQ2 cells, FluxOR thallium flux fluorescence; at 10 µM; stronger effect = lower value; zero marks the 3-SD hit cutoff", "values": [
      {"compound": "Cc1ccc(N/C=C/C(=O)c2cccs2)cc1", "activity change vs negative control": "5%"},
      {"compound": "CC1CCc2c(sc3[nH]c(=S)n(C)c(=O)c23)C1", "note": "(stereo unspecified)", "activity change vs negative control": "100%"},
      {"compound": "CCOC(=O)c1nnn(CC(=O)Nc2cccc(F)c2)c1C(=O)OCC", "activity change vs negative control": "14.1%"},
      {"compound": "COCCn1c(=S)[nH]c2sc3c(c2c1=O)CCC(C)C3", "note": "(stereo unspecified)", "activity change vs negative control": "81%"},
      {"compound": "Cc1c(N2C(=O)/C(=C\\c3ccccc3O)SC2=S)c(=O)n(-c2ccccc2)n1C", "activity change vs negative control": "90%"},
      {"compound": "O=C(COc1ccc(Cl)cc1Cl)Nc1cccnc1", "activity change vs negative control": "11%"},
      {"compound": "O=c1c2ccccc2nc(-c2ccc(Cl)c(Cl)c2)n1O", "activity change vs negative control": "91.4%"},
      {"compound": "O=C(CSc1nc2ccccc2o1)NCc1n[nH]c(=O)c2ccccc12", "activity change vs negative control": "19.1%"},
      {"compound": "O=C(NC(=S)Nc1ccccc1N1CCCC1)c1ccc([N+](=O)[O-])cc1", "activity change vs negative control": "21.1%"},
      {"compound": "O=C(C1CC1)N1N=C(c2ccccc2)CC1(O)C(F)(F)C(F)(F)F", "note": "(stereo unspecified)", "activity change vs negative control": "7.3%"},
      {"compound": "C=CCN(c1ccc(Cl)cc1)S(=O)(=O)c1cccc(C(=O)O)c1", "activity change vs negative control": "26.2%"},
      {"compound": "CCOc1ccccc1NC(=S)NC(=O)c1ccco1", "activity change vs negative control": "21.9%"},
      {"compound": "Cc1ccc(C(=O)Nc2sc3c(c2C(=O)O)CCCCC3)o1", "activity change vs negative control": "-2.5% (active)"},
      {"compound": "Cn1c(=O)cc(-c2ccccc2)c2ccccc21", "activity change vs negative control": "2.7%"},
      {"compound": "Cc1ccc(/C=C(\\NC(=O)c2ccccc2)C(=O)N2CCCCC2)cc1", "activity change vs negative control": "-1.3% (active)"},
      {"compound": "CCCCCn1c(=S)[nH]c2ncccc2c1=O", "activity change vs negative control": "48.4%"},
      {"compound": "COc1ccc(-n2nc(C(=O)NCC(=O)NCc3ccc(F)cc3)c3ccccc3c2=O)cc1OC", "activity change vs negative control": "12.7%"},
      {"compound": "CS(=O)(=O)N1CCC(C(=O)Nc2c(F)cccc2F)CC1", "activity change vs negative control": "16.7%"},
      {"compound": "Cn1ncc2c(O/N=C(\\N)c3ccc(C(F)(F)F)cc3)ncnc21", "activity change vs negative control": "7.4%"},
      {"compound": "COc1cc(/C=C2/SC(=S)N(CC(=O)O)C2=O)ccc1OCC(=O)Nc1ccc(C)c(C)c1", "activity change vs negative control": "-3.8% (active)"},
      {"compound": "O=C(CN1C(=O)S/C(=C\\c2cccs2)C1=O)Nc1ccc(C(=O)O)c(O)c1", "activity change vs negative control": "44.5%"},
      {"compound": "C=CCn1c(=S)[nH]c2sc3c(c2c1=O)CCCC3", "activity change vs negative control": "60.7%"},
      {"compound": "CCN(CC)CCCN1C(=O)c2oc3ccccc3c(=O)c2C1c1cccs1", "note": "(stereo unspecified)", "activity change vs negative control": "44.2%"},
      {"compound": "CN(C)c1oc(-c2ccccc2)nc1C#N", "activity change vs negative control": "-1.7% (active)"},
      {"compound": "Cc1sc2ncnc(SCC(=O)c3ccc(O)cc3O)c2c1C", "activity change vs negative control": "24.3%"},
      {"compound": "Cc1ccc(NC(=O)CN2C(=O)S/C(=C/c3ccc(-c4cc(C(=O)O)ccc4C)o3)C2=O)cc1C", "activity change vs negative control": "4.8%"},
      {"compound": "O=C1C=C(Nc2cccc3cccnc23)c2ccccc2C1=O", "activity change vs negative control": "14.9%"},
      {"compound": "O=C(O)Cn1cc(CN2CCOCC2)c2ccccc21", "activity change vs negative control": "2.7%"},
      {"compound": "C=CCN(CC=C)C(=S)NC(=O)c1ccc(OC)cc1", "activity change vs negative control": "31.6%"},
      {"compound": "CC(=O)Nc1ccc(S(=O)(=O)N2CCC(NC(=O)c3ccccc3)CC2)cc1", "activity change vs negative control": "9.4%"},
      {"compound": "Cc1ccc(/C(O)=C2\\C(=O)C(=O)N(Cc3cccnc3)C2c2ccccc2[N+](=O)[O-])cc1", "note": "(stereo unspecified)", "activity change vs negative control": "-1.5% (active)"},
      {"compound": "Cc1ccc(OCC(=O)NC(=S)Nc2ccc(Br)cn2)cc1", "activity change vs negative control": "33.8%"},
      {"compound": "Cc1cc(C)c(C(=O)c2ccc(C(=O)N3CCCCC3)cc2)c(C)c1", "activity change vs negative control": "32.9%"},
      {"compound": "Cc1nnc(SCC(=O)Nc2nccs2)n1N", "activity change vs negative control": "10.1%"},
      {"compound": "CNC(=O)CSc1nnc(-c2ccco2)n1-c1ccc(C)cc1", "activity change vs negative control": "-1.9% (active)"},
      {"compound": "C/C(=N/NC(=O)c1cc2ccccc2cc1O)c1ccco1", "activity change vs negative control": "87.3%"},
      {"compound": "Cc1ccc(OCc2ccoc2C(=O)O)cc1C", "activity change vs negative control": "45.7%"},
      {"compound": "Cc1cccc(C(=O)NC(=S)NNC(=O)COc2c(C)cccc2C)c1", "activity change vs negative control": "-13.3% (active)"},
      {"compound": "Cc1ccc(OC(=O)c2sc3ncn(C)c(=O)c3c2C)cc1", "activity change vs negative control": "-1.4% (active)"},
      {"compound": "COc1ccc(C(=O)O)cc1S(=O)(=O)Nc1cccc(C(F)(F)F)c1", "activity change vs negative control": "8%"},
      {"compound": "S=c1nc(Cc2ccc(Cl)cc2)[nH]c2ccccc12", "activity change vs negative control": "51.9%"},
      {"compound": "COc1cccc2cc(-c3nc4ccccc4[nH]3)c(=O)oc12", "activity change vs negative control": "-9.4% (active)"},
      {"compound": "COc1cc2c(cc1OC)C(C)N(C(=S)NC(=O)c1ccccc1)CC2", "note": "(stereo unspecified)", "activity change vs negative control": "18.6%"},
      {"compound": "C#CCN1C(=O)S/C(=C\\c2ccc(-c3ccc(C(=O)O)cc3C)o2)C1=O", "activity change vs negative control": "7.6%"},
      {"compound": "O=C1c2ccccc2NC(c2ccc(Br)s2)N1O", "note": "(stereo unspecified)", "activity change vs negative control": "92.4%"},
      {"compound": "Cc1oc(-c2cccs2)nc1CN1CCC(C(=O)N2CCCC2)CC1", "activity change vs negative control": "12.1%"},
      {"compound": "S=c1nc(-c2ccc(Br)cc2)[nH]c2ccccc12", "activity change vs negative control": "122%"},
      {"compound": "CCOc1cccc(C(=O)Nc2ccc3[nH]ncc3c2)c1", "activity change vs negative control": "15.6%"},
      {"compound": "O=C(CCC1CCCC1)NNC(=O)c1cccc(Cl)c1", "activity change vs negative control": "39.5%"},
      {"compound": "COc1cccc(-n2nc(C(=O)O)c3ccccc3c2=O)c1", "activity change vs negative control": "25.1%"},
      {"compound": "O=C(/C=C/Nc1ccc(F)cc1)c1ccco1", "activity change vs negative control": "12.2%"},
      {"compound": "COc1ccc(-c2csc(NC(=S)NC(=O)c3ccco3)n2)cc1", "activity change vs negative control": "21.1%"},
      {"compound": "CC1=CC(=O)C(C(C)C)=CC1=NC(=O)c1ccc(C)cc1", "activity change vs negative control": "-1% (active)"},
      {"compound": "C=Cc1ccc(Cn2c(=O)n(CCCOC)c(=O)c3sccc32)cc1", "activity change vs negative control": "-5.9% (active)"},
      {"compound": "Cc1ccc(C(=O)Sc2cccccc2=O)cc1", "activity change vs negative control": "102%"},
      {"compound": "CC(C)c1ccc(NC(=O)C2CC3CCC2C3)cc1", "note": "(stereo unspecified)", "activity change vs negative control": "45.1%"},
      {"compound": "Cc1ccccc1OC(=O)n1c(=S)oc2cc(Cl)ccc21", "activity change vs negative control": "33.4%"},
      {"compound": "Cc1cc(C(=O)NP(=O)(N2CCOCC2)N2CCOCC2)c(C)n1-c1ccc(Br)cc1", "activity change vs negative control": "-0.1% (active)"},
      {"compound": "CCOc1ccc2nc(/N=C/c3nc(-c4ccc(Br)cc4)oc3O)sc2c1", "activity change vs negative control": "13.7%"},
      {"compound": "O=C(COc1ccc(Cl)cc1Cl)NC(=S)N1CCCc2ccccc21", "activity change vs negative control": "0.8%"},
      {"compound": "COC(=O)CNC(=S)NC(=O)c1ccc(C(C)(C)C)cc1", "activity change vs negative control": "1.6%"}
    ]}
  ]
}
